# Measurements from PubChem BioAssay AID1159580 (chemical genetic matrix, 2015).
# Out of some 5,500 compounds screened, about 2,000 (36%) were called active. Roughly 18% stayed inconclusive and do not appear here. The list shows a part of the results. Values without a mark were called inactive. Cut-off read from the data, not from the text of the source: active = normalized growth mostly below about 0.91 (no sharp cut-off); inconclusive = no clear call, values can overlap the other calls; inactive = mostly above about 0.92.
# Experiment: chemical genetic growth profiling, strain panel (AID 1159580);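 note: tested at 20 µM; growth read once vehicle control cultures reached saturation at 30 °C; 1 = growth at the plate median or of vehicle wells; lower values mean less growth of the strain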
# Conditions: growth OD
# [1] = S. cerevisiae deletion strains, locus YDL101C, strain DUN1, active compounds read low
# [2] = S. cerevisiae deletion strains, locus YHR030C, strain SLT2, active compounds read low
# [3] = S. cerevisiae deletion strains, locus YAL013W, strain DEP1, active compounds read low
# [4] = S. cerevisiae deletion strains, locus YBR229C, strain ROT2, active compounds read low
# [5] = S. cerevisiae deletion strains, locus YDR150W, strain NUM1, active compounds read low
# [6] = S. cerevisiae deletion strains, locus YEL061C, strain CIN8, active compounds read low
# [7] = S. cerevisiae deletion strains, locus YGR078C, strain PAC10, active compounds read low
# [8] = S. cerevisiae deletion strains, locus YHR087W, strain rtc3, active compounds read low
# [9] = S. cerevisiae deletion strains, locus YJR043C, strain POL32, active compounds read low
# [10] = S. cerevisiae deletion strains, locus YJR075W, strain HOC1, active compounds read low
# [11] = S. cerevisiae deletion strains, locus YLR039C, strain RIC1, active compounds read low
# [12] = S. cerevisiae deletion strains, locus YLR058C, strain SHM2 (second series), active compounds read low
# [13] = S. cerevisiae deletion strains, locus YLR085C, strain ARP6, active compounds read low
# [14] = S. cerevisiae deletion strains, locus YLR262C, strain YPT6, active compounds read low
# [15] = S. cerevisiae deletion strains, locus YML094W, strain GIM5, active compounds read low
# [16] = S. cerevisiae deletion strains, locus YMR219W, strain ESC1, active compounds read low
# [17] = S. cerevisiae deletion strains, locus YMR263W, strain SAP30, active compounds read low
# [18] = S. cerevisiae deletion strains, locus YNL153C, strain GIM3, active compounds read low
# [19] = S. cerevisiae deletion strains, locus YNL298W, strain CLA4 (second series), active compounds read low
# [20] = S. cerevisiae deletion strains, locus YNL322C, strain KRE1, active compounds read low
# [21] = S. cerevisiae deletion strains, locus YNR030W, strain Alg12, active compounds read low
# [22] = S. cerevisiae deletion strains, locus YPL055C, strain LGE1, active compounds read low
# [23] = S. cerevisiae deletion strains, locus YPL241C, strain CIN2, active compounds read low
# [24] = S. cerevisiae deletion strains, locus YPR135W, strain CTF4, active compounds read low
# [25] = S. cerevisiae strains, strain wild type, active compounds read low
structure (smiles),measurement,setting,value
Cc1ccc(Sc2ncccc2NS(=O)(=O)c2ccc(Cl)cc2)cc1,normalized growth,"S. cerevisiae deletion strains, locus YAR019C, strain CDC15, active compounds read low",0.933
same,normalized growth,"S. cerevisiae deletion strains, locus YBL105C, strain PKC1, active compounds read low",0.924
same,normalized growth,"S. cerevisiae deletion strains, locus YBR135W, strain CKS1, active compounds read low",0.935
same,normalized growth,"S. cerevisiae deletion strains, locus YBR136W, strain MEC1, active compounds read low",0.922
same,normalized growth,"S. cerevisiae deletion strains, locus YBR160W, strain CDC28, active compounds read low",0.934
same,normalized growth,"S. cerevisiae deletion strains, locus YDL017W, strain CDC7, active compounds read low",0.937
same,normalized growth,"S. cerevisiae deletion strains, locus YDL028C, strain MPS1, active compounds read low",0.932
same,normalized growth,[1],0.947
same,normalized growth,"S. cerevisiae deletion strains, locus YDL108W, strain KIN28, active compounds read low",0.919
same,normalized growth,"S. cerevisiae deletion strains, locus YDL132W, strain cdc53, active compounds read low",0.932
same,normalized growth,"S. cerevisiae deletion strains, locus YDL214C, strain PRR2, active compounds read low",0.852
same,normalized growth,"S. cerevisiae deletion strains, locus YDR052C, strain DBF4, active compounds read low",0.952
same,normalized growth,"S. cerevisiae deletion strains, locus YDR054C, strain cdc34, active compounds read low",0.922
same,normalized growth,"S. cerevisiae deletion strains, locus YDR226W, strain ADK1, active compounds read low",0.938
same,normalized growth,"S. cerevisiae deletion strains, locus YDR477W, strain SNF1, active compounds read low",0.881
same,normalized growth,"S. cerevisiae deletion strains, locus YER123W, strain YCK3, active compounds read low",0.823
same,normalized growth,"S. cerevisiae deletion strains, locus YER133W, strain GLC7, active compounds read low",0.855
same,normalized growth,"S. cerevisiae deletion strains, locus YFL009W, strain cdc4, active compounds read low",0.935
same,normalized growth,"S. cerevisiae deletion strains, locus YFL029C, strain CAK1, active compounds read low",0.931
same,normalized growth,"S. cerevisiae deletion strains, locus YFR003C, strain YPI1, active compounds read low",0.929
same,normalized growth,"S. cerevisiae deletion strains, locus YFR019W, strain FAB1, active compounds read low",0.923
same,normalized growth,"S. cerevisiae deletion strains, locus YFR028C, strain CDC14, active compounds read low",0.926
same,normalized growth,"S. cerevisiae deletion strains, locus YGR040W, strain KSS1, active compounds read low",0.858
same,normalized growth,"S. cerevisiae deletion strains, locus YGR052W, strain FMP48, active compounds read low",0.907
same,normalized growth,"S. cerevisiae deletion strains, locus YGR092W, strain DBF2, active compounds read low",0.826
same,normalized growth,[2],0.839 (active)
same,normalized growth,"S. cerevisiae deletion strains, locus YHR079C, strain IRE1, active compounds read low",0.87
same,normalized growth,"S. cerevisiae deletion strains, locus YHR082C, strain KSP1, active compounds read low",0.845
same,normalized growth,"S. cerevisiae deletion strains, locus YHR205W, strain SCH9, active compounds read low",0.852
same,normalized growth,"S. cerevisiae deletion strains, locus YIL147C, strain SLN1, active compounds read low",0.917
same,normalized growth,"S. cerevisiae deletion strains, locus YJL095W, strain BCK1, active compounds read low",0.909
same,normalized growth,"S. cerevisiae deletion strains, locus YJL128C, strain PBS2, active compounds read low",0.88
same,normalized growth,"S. cerevisiae deletion strains, locus YJL157C, strain FAR1, active compounds read low",0.856
same,normalized growth,"S. cerevisiae deletion strains, locus YJR016C, strain ILV3, active compounds read low",0.919
same,normalized growth,"S. cerevisiae deletion strains, locus YJR066W, strain TOR1 (second series), active compounds read low",0.851
same,normalized growth,"S. cerevisiae deletion strains, locus YJR066W, strain TOR1, active compounds read low",0.882
same,normalized growth,"S. cerevisiae deletion strains, locus YKL048C, strain ELM1, active compounds read low",0.888
same,normalized growth,"S. cerevisiae deletion strains, locus YKL067W, strain YNK1, active compounds read low",0.894
same,normalized growth,"S. cerevisiae deletion strains, locus YKL101W, strain HSL1, active compounds read low",0.884
same,normalized growth,"S. cerevisiae deletion strains, locus YKL193C, strain SDS22, active compounds read low",0.932
same,normalized growth,"S. cerevisiae deletion strains, locus YKL203C, strain TOR2, active compounds read low",0.928
same,normalized growth,"S. cerevisiae deletion strains, locus YLR113W, strain HOG1, active compounds read low",0.809 (active)
same,normalized growth,"S. cerevisiae deletion strains, locus YLR133W, strain CKI1, active compounds read low",0.894
same,normalized growth,"S. cerevisiae deletion strains, locus YLR403W, strain SFP1, active compounds read low",0.861
same,normalized growth,"S. cerevisiae deletion strains, locus YML070W, strain DAK1, active compounds read low",0.849
same,normalized growth,"S. cerevisiae deletion strains, locus YMR001C, strain CDC5, active compounds read low",0.928
same,normalized growth,"S. cerevisiae deletion strains, locus YMR205C, strain PFK2 (second series), active compounds read low",0.888
same,normalized growth,"S. cerevisiae deletion strains, locus YMR277W, strain FCP1, active compounds read low",0.934
same,normalized growth,"S. cerevisiae deletion strains, locus YNL006W, strain LST8, active compounds read low",0.947
same,normalized growth,"S. cerevisiae deletion strains, locus YNL020C, strain ARK1, active compounds read low",0.879
same,normalized growth,"S. cerevisiae deletion strains, locus YNL161W, strain CBK1, active compounds read low",0.929
same,normalized growth,"S. cerevisiae deletion strains, locus YNL183C, strain NPR1, active compounds read low",0.897
same,normalized growth,"S. cerevisiae deletion strains, locus YNL207W, strain RIO2, active compounds read low",0.924
same,normalized growth,"S. cerevisiae deletion strains, locus YNL222W, strain SSU72, active compounds read low",0.933
same,normalized growth,"S. cerevisiae deletion strains, locus YNL307C, strain MCK1 (second series), active compounds read low",0.885
same,normalized growth,"S. cerevisiae deletion strains, locus YOL078W, strain AVO1, active compounds read low",0.94
same,normalized growth,"S. cerevisiae deletion strains, locus YOL136C, strain PFK27, active compounds read low",0.854
same,normalized growth,"S. cerevisiae deletion strains, locus YOR061W, strain CKA2, active compounds read low",0.85
same,normalized growth,"S. cerevisiae deletion strains, locus YOR119C, strain RIO1, active compounds read low",0.912
same,normalized growth,"S. cerevisiae deletion strains, locus YOR231W, strain MKK1, active compounds read low",0.891
same,normalized growth,"S. cerevisiae deletion strains, locus YOR329C, strain SCD5, active compounds read low",0.929
same,normalized growth,"S. cerevisiae deletion strains, locus YPL031C, strain PHO85, active compounds read low",0.866
same,normalized growth,"S. cerevisiae deletion strains, locus YPL153C, strain RAD53, active compounds read low",0.863
same,normalized growth,"S. cerevisiae deletion strains, locus YPL204W, strain HRR25, active compounds read low",0.884
same,normalized growth,"S. cerevisiae deletion strains, locus YPL209C, strain IPL1, active compounds read low",0.934
same,normalized growth,"S. cerevisiae deletion strains, locus YPL256C, strain CLN2, active compounds read low",0.827 (active)
same,normalized growth,"S. cerevisiae deletion strains, locus YPR025C, strain CCL1, active compounds read low",0.933
same,normalized growth,"S. cerevisiae deletion strains, locus YPR106W, strain ISR1, active compounds read low",0.925
same,normalized growth,"S. cerevisiae deletion strains, locus YPR111W, strain DBF20, active compounds read low",0.924
same,normalized growth,"S. cerevisiae deletion strains, strain NNK1, active compounds read low",0.92
same,normalized growth,"S. cerevisiae deletion strains, strain TSCII, active compounds read low",0.928
Cc1ccc(SC(=O)c2cccnc2Oc2ccccc2)cc1,normalized growth,[3],0.972
same,normalized growth,[4],0.988
same,normalized growth,"S. cerevisiae deletion strains, locus YCL061C, strain MRC1, active compounds read low",0.989
same,normalized growth,[1],1.03
same,normalized growth,"S. cerevisiae deletion strains, locus YDL134C, strain PPH21, active compounds read low",0.983
same,normalized growth,[5],1.02
same,normalized growth,[6],0.965
same,normalized growth,[7],0.992
same,normalized growth,[2],0.815
same,normalized growth,[8],0.953
same,normalized growth,"S. cerevisiae deletion strains, locus YJL187C, strain SWE1, active compounds read low",0.98
same,normalized growth,[9],0.992
same,normalized growth,[10],0.985
same,normalized growth,[11],0.723 (active)
same,normalized growth,[12],0.992
same,normalized growth,[13],0.818
same,normalized growth,[14],0.679 (active)
same,normalized growth,[15],0.949
same,normalized growth,[16],0.993
same,normalized growth,[17],0.984
same,normalized growth,[18],0.982
same,normalized growth,[19],0.925
same,normalized growth,[20],0.983
same,normalized growth,[21],0.91
same,normalized growth,[22],0.939
same,normalized growth,[23],0.94
same,normalized growth,[24],0.723
same,normalized growth,[25],0.952
CCSc1ncccc1C(=O)N[C@@H](CCSC)C(=O)OC,normalized growth,[3],0.994
same,normalized growth,[4],0.996
same,normalized growth,[1],0.98
same,normalized growth,[5],0.906
same,normalized growth,[6],1.02
same,normalized growth,[7],0.993
same,normalized growth,"S. cerevisiae deletion strains, locus YGR229C, strain SMI1, active compounds read low",1
same,normalized growth,[2],0.979
same,normalized growth,[8],1
same,normalized growth,[9],0.98
same,normalized growth,[10],1.01
same,normalized growth,"S. cerevisiae deletion strains, locus YKL190W, strain CNB1, active compounds read low",1.01
same,normalized growth,[11],1
same,normalized growth,[12],1.01
same,normalized growth,[13],1.04
same,normalized growth,[14],1.02
same,normalized growth,[15],1.03
same,normalized growth,[16],1.01
same,normalized growth,[17],1.01
same,normalized growth,"S. cerevisiae deletion strains, locus YMR307W, strain GAS1, active compounds read low",1.02
same,normalized growth,[18],0.999
same,normalized growth,[19],1.01
same,normalized growth,[20],1.01
same,normalized growth,[21],0.997
same,normalized growth,"S. cerevisiae deletion strains, locus YOL006C, strain TOP1, active compounds read low",1
same,normalized growth,[22],1.09
same,normalized growth,[23],1.01
same,normalized growth,[24],0.91
same,normalized growth,[25],1
